Results filed as inconclusive are left out. Where a call stands in place of a potency, no number is given. Calls of active or inactive are those of the source. Unless noted, calls come from the whole dose curve; as a rule, active = well fitted curve in the direction sought with a large enough effect in the repeat runs; inconclusive = weak or mixed curves; inactive = no such curve, though single readings can be large; an effect the other way counts as inactive or inconclusive.
Tests used:
[1] = qHTS assay to identify small molecule agonists of the estrogen receptor alpha (ER-alpha) signaling pathway in the presence of an antagonist - cell viability counter screen (AID 1259386);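 note: series mostly up to about 92 µM; cells exposed to compounds for 22 h at 37 °C before the viability read; nearly all actives have a fitted effect of over 30% in size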
Summary of the method: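 VM7Luc4E2, stripped-serum pre-culture 5 d; 24hr plating; +ICI-182,780 10.0nM final; cpds 15 conc, 22hr, 37C/5% CO2; CellTiter-Fluor added at 21hr, fluorescence 1hr later.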

[2] = molecular target: Progesterone receptor (Homo sapiens) (UniProt P06401); experiment: qHTS assay to identify small molecule agonists of the progesterone receptor (PR) signaling pathway (AID 1346784; calls by dose curve; note: nearly all actives have a fitted effect of over 30% in size; note: potency is the fitted concentration of half-maximal effect)
Summary of the method: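 The screen uses PR-UAS-bla HEK 293T cells in charcoal-stripped serum (2%). Compounds are applied for 16 hr at 37C after a 6 hr pre-incubation, and reporter activity is detected with a FRET beta-lactamase substrate after 2 hr at room temperature.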

[3] = molecular target: Progesterone receptor (Homo sapiens) (UniProt P06401); experiment: qHTS assay to identify small molecule antagonists of the progesterone receptor (PR) signaling pathway (AID 1346795; active = well fitted inhibition curve with a large enough effect in the signal ratio in the repeat runs, not every such curve was filed as active; the % refers to the signal ratio)
Summary of the method: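 After 6 hr plating at 37C in 2% stripped-serum medium, PR-UAS-bla HEK293T cells got compounds, then 1 nM R5020. Sixteen hours later, LiveBLAzer substrate was applied for 2 hr at room temperature and fluorescence was recorded.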

[4] = qHTS assay to identify small molecule antagonists of the progesterone receptor (PR) signaling pathway - cell viability counter screen (AID 1346798); note: series mostly up to about 92 µM; nearly all actives have a fitted effect of over 50% in size
Summary of the method: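 Viability was determined by ATP-based luminescence (CellTiter-Glo) in PR-UAS-bla HEK293T cells cultured in 2% charcoal-stripped serum and incubated 16 hr with compounds under R5020 stimulation.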

[5] = qHTS assay to identify small molecule agonists of the progesterone receptor (PR) signaling pathway - cell viability counter screen (AID 1346799; calls by dose curve; note: nearly all actives have a fitted effect of over 45% in size)
Summary of the method: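 Viability was scored by ATP luminescence (CellTiter-Glo, 30 min, room temperature) in the same wells used for the reporter readout, after 16 hr compound exposure of PR-UAS-bla HEK293T cells.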

[6] = qHTS assay to identify small molecule antagonists of the TGF-beta/Smad signaling pathway - cell viability counter screen (AID 1346824); note: nearly all actives have a fitted effect of over 50% in size
Summary of the method: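 SBE-bla HEK 293T cells, incubated overnight, then compound plus 0.25 ng/mL TGF-beta1 (stock added) for 5 hr at 37 C. Viability was read in the same wells by CellTiter-Glo luminescence after 30 min at room temperature.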

[7] = qHTS assay to identify small molecule agonists of the TGF-beta/Smad signaling pathway - cell viability counter screen (AID 1346829); note: top concentration of the series differs between compounds; nearly all actives have a fitted effect of over 45% in size
Summary of the method: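 Luminescence from CellTiter-Glo, read after a 30 min room-temperature incubation, gives cell viability of SBE-bla HEK 293T cells treated 5 hr with compounds at 37 C.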

[8] = qHTS assay to identify small molecule agonists of the TGF-beta/Smad signaling pathway (AID 1346859; active = well fitted activation curve with a large enough effect in the signal ratio in the repeat runs, not every such curve was filed as active; the % refers to the signal ratio; note: series mostly up to about 77 µM)
Summary of the method: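 Dual-wavelength fluorescence (460/530 nm emission) quantified beta-lactamase expression under the Smad binding element in HEK 293T cells following 5 hr compound treatment at 37 C.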

[9] = molecular target: Thyrotropin-releasing hormone receptor (Homo sapiens) (UniProt P34981); experiment: qHTS assay to identify small molecule antagonists of the thyrotropin-releasing hormone receptor (TRHR) signaling pathway (AID 1346877; active = well fitted inhibition curve with a large enough effect in the repeat runs, not every such curve was filed as active; note: series mostly up to about 51 µM)
Summary of the method: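 Intracellular calcium fluorescence, read kinetically every second over 3 min, reports TRH-evoked signalling in HEK293 cells carrying TRHR. Test compounds were added 5 min ahead of a 1 nM TRH challenge.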

[10] = molecular target: Thyrotropin-releasing hormone receptor (Homo sapiens) (UniProt P34981); experiment: qHTS assay to identify small molecule agonists of the thyrotropin-releasing hormone receptor (TRHR) signaling pathway (AID 1346891; calls by dose curve;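 note: HEK293 cells expressing TRHR with calcium dye readout; series mostly up to about 58 µM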)
Summary of the method: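 Kinetic fluorescence (3 min, 1 s intervals) reported intracellular calcium after compound transfer onto TRHR-Hek293 cells pre-loaded with dye for 2 h at 37 °C.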

Sequence of Progesterone receptor (Homo sapiens) (P06401 whole entry, looked up): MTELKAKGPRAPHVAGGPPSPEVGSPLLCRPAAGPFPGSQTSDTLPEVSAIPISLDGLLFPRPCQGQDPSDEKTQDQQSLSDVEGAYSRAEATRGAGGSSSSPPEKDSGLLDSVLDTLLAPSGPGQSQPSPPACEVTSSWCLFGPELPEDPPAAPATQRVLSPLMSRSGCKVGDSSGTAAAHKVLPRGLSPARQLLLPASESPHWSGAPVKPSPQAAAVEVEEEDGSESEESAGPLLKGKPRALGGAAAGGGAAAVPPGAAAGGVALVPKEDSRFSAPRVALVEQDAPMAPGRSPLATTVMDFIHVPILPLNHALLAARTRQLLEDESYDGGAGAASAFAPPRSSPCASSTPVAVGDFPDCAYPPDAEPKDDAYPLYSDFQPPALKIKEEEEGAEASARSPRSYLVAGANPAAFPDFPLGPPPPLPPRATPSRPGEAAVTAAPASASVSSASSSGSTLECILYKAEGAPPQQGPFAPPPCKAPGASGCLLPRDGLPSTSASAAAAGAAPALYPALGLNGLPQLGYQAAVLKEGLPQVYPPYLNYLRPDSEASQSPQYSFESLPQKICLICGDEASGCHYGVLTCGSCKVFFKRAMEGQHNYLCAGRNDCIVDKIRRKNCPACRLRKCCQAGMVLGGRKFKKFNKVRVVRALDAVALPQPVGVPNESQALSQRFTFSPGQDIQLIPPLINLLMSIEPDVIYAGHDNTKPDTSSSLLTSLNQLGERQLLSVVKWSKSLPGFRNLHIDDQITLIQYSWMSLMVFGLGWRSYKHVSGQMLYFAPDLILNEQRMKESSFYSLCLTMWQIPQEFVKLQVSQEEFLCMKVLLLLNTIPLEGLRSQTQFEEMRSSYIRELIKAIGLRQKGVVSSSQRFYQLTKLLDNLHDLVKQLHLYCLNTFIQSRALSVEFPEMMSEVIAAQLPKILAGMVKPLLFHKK
Sequence of Thyrotropin-releasing hormone receptor (Homo sapiens) (P34981 whole entry, looked up): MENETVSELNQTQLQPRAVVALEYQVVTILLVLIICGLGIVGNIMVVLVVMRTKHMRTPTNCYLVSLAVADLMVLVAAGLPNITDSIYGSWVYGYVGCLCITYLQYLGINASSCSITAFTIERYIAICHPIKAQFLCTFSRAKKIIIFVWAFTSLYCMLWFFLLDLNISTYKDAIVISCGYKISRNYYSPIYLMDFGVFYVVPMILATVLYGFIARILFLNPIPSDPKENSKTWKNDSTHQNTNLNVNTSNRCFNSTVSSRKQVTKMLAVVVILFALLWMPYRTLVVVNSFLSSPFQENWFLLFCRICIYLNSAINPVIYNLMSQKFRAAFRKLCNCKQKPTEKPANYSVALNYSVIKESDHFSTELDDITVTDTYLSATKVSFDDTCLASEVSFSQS

Row | SMILES | Potency [1] | Potency [2] | Potency [3] | Potency [4] | Potency [5] | Potency [6] | Potency [7] | Potency [8] | Potency [9] | outcome [10]
1 | OC1CCCc2ccccc21 (stereo not given) | inactive | inactive | inactive | inactive | inactive | inactive | inactive | inactive | inactive | inactive
2 | CC(C)(C)NSc1nc2ccccc2s1 | inactive | inactive | inactive | inactive | inactive | inactive | inactive | inactive | – | –
3 | CCCCOC(=O)CC | inactive | inactive | inactive | inactive | inactive | inactive | inactive | inactive | inactive | inactive
4 | CCc1cccc(CC)c1NC(=O)CN(CC(=O)O)CC(=O)O | inactive | inactive | inactive | inactive | inactive | inactive | – | inactive | inactive | inactive
5 | O=[N+]([O-])c1ccc(F)c(Cl)c1 | inactive | 1090 nM (active) | inactive | inactive | – | inactive | inactive | inactive | inactive | inactive
6 | Nc1nc2c(ncn2COCCO)c(=O)[nH]1 | inactive | inactive | inactive | inactive | inactive | – | inactive | inactive | – | –
7 | CCCC[P+](C)(CCCC)CCCC | inactive | inactive | inactive | inactive | inactive | inactive | inactive | inactive | inactive | inactive
8 | Cc1nc(-c2ccc(Cl)cc2)oc1COC(C)(C)C(=O)O | inactive | inactive | inactive | inactive | – | inactive | inactive | inactive | inactive | inactive
9 | Cc1cccc2cccnc12 | inactive | inactive | inactive | inactive | inactive | inactive | inactive | inactive | inactive | inactive
10 | CCCC(=O)OC(C)(C)Cc1ccccc1 | inactive | inactive | inactive | inactive | inactive | inactive | – | inactive | inactive | inactive
11 | CC(C)NC[C@@H](O)COc1ccc(CC(N)=O)cc1 | inactive | inactive | inactive | inactive | inactive | inactive | inactive | inactive | inactive | inactive
12 | COc1cccc(OC)c1C(=O)O | inactive | inactive | inactive | inactive | – | inactive | inactive | inactive | inactive | inactive
